# DRD3 antagonist: D3 dopamine receptor (human) antagonism. max response, negative = inhibition, %. P35462. hit rate 2.5% among 360,000. AID 652054. D3R cells, DiscoveRx beta-arrestin luminescence, antagonist mode; hits give low values; in the data active = max response below about -50%; inconclusive = no clear call, values can overlap the other calls; note: % is set by controls: 0 for no effect and ±100 for the full control effect
# Target sequence (P35462 whole entry, looked up): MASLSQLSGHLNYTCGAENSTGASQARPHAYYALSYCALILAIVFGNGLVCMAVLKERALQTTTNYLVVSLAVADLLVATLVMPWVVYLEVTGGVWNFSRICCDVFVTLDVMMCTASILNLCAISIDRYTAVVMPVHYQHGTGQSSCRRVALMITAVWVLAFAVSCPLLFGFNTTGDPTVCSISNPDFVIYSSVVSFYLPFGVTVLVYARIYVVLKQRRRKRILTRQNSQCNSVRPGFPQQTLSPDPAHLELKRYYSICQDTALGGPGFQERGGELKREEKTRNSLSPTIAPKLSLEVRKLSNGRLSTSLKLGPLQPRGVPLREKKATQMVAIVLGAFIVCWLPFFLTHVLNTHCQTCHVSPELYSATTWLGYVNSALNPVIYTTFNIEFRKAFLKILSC
#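 Cells expressing the human receptor were seeded at 1500 cells/well, incubated overnight at 37 degrees C in 5% CO2, then exposed to library compounds with dopamine controls for 90 minutes at 37 degrees C before luminescent detection.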
# DRD3 agonist: agonists of human D3 dopamine receptor. D3R DiscoveRx beta-arrestin cells, luminescence, 90 min. max activation, %. AID 652048. hit rate 0.58% among 410,000. P35462; in the data active = max activation above about 30%; note: 0% is about no effect
#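 Cells at 1500/well, incubated overnight, then treated with pinned compounds (dopamine as control) for 90 min at 37 degrees C. DiscoveRx reagent added for 30 - 60 minutes at room temperature; luminescence read.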
# ATXN2 expr inh: ATXN2 expression inhibition | HEK-293 ATXN2-luciferase reporter, luminescence, 24 h | Potency, µM (series often up to 57 µM), inactives show top-dose activity change, negative = inhibition, usual class: inhibitors | hit rate 0.72% among 360,000 | AID 1745845; note: potency is the fitted concentration of half-maximal effect; % is set by controls: 0 for no effect and ±100 for the full control effect; nearly all actives have a fitted effect of over 55% in size
#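 ATXN2-luciferase reporter cells (luciferase flanked by upstream and downstream ATXN2 gene portions) were treated 24 h at 37 °C with compounds at up to 57 uM. SteadyGlo luminescence gave expression; GF-AFC fluorescence gave viability.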
# TGFb SMAD3 inh: inhibitors of TGF-b signaling; HepG2 CAGA-GFP TGF-b/SMAD3 reporter, GFP fluorescence, 18 h; TGF-beta stimulated, 500 pg/mL final; Potency, µM (titrated, usually from 46.1 µM), for inactives: at the highest dose activity, negative = inhibition, actives largely listed as inhibitors; hit rate 1.2% among 410,000; AID 588855; note: potency is the fitted concentration of half-maximal effect; % is set by controls: 0 for no effect and ±100 for the full control effect; nearly all actives have a fitted effect of over 65% in size
#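 Smad-responsive CAGA-GFP expression was quantified in HEPG2 cells exposed to compounds and 500 pg/mL final TGF-beta for 18 h at 37 degrees C; unstimulated wells defined full inhibition.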
# S2 tox: cell viability loss in ATXN counter-screen; S2 cells (HEK-293 line with an ATXN2-luciferase reporter) viability, CellTiter-Fluor protease fluorescence, 24 h; AID 651635; hit rate 0.49% among 400,000; Potency, µM (top dose mostly 56.7 µM), hits mostly cytotoxic; note: potency is the fitted concentration of half-maximal effect; nearly all actives have a fitted effect of over 40% in size
# HepG2 tox: kills HepG2 cells in TGF-b inhibitor counter-screen; HepG2 CAGA-GFP viability, ATP luminescence, 18 h; Potency, µM (top dose mostly 46.1 µM), inactives show at the highest dose activity change, negative = cytotoxicity, actives largely listed as cytotoxic; hit rate 0.76% among 410,000; note: potency is the fitted concentration of half-maximal effect
#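 HepG2 CAGA-GFP cells (1000/well, DMEM with 1% FBS) received compound, then TGF-beta at 500 pg/mL final, and were incubated 18 hours at 37 degrees C. Viability was read by CellTiter-Glo luminescence. Media-only wells were set as complete cell-killing and DMSO as no toxicity.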
# Numbers without * were called inactive; i = inactive; ? = inconclusive; · = no result given; ! = a repeat was not active; [ ] = another dose, or the depositor's remark. Sampled rows, rich in hits. Any-hit rate of the full collection: about 4.7%. Unless noted, calls come from the whole dose curve; as a rule, active = well fitted curve in the direction sought with a large enough effect; inconclusive = small, poorly fitted or top-dose-only effect, or another doubt; inactive = no such curve, though single readings can be large; an effect the other way counts as inactive or inconclusive.
SMILES,DRD3 antagonist,DRD3 agonist,ATXN2 expr inh,TGFb SMAD3 inh,S2 tox,HepG2 tox
COc1ccc(NS(=O)(=O)c2cc(C(=O)N3CCN(C/C=C/c4ccccc4)CC3)ccc2C)cc1,-8,49*,-22%,?,i,-7%
CC(C)n1cc(C(=O)c2cc(Br)ccc2O)cc(C#N)c1=O,-67*,6,-7%,-15%,i,-6%
Cc1nnc(NCc2ccc(Cl)cc2)c2c1nnn2Cc1ccc(F)cc1,·,8,10%,2%,i,4%
CCN(Cc1ccccc1)S(=O)(=O)c1ccc(C(=O)N(CCCN(C)C)c2nc3cc(OC)ccc3s2)cc1,5,-7,?,?,?,22µM*
COc1ccc(C(=S)N2CCN(C)CC2)cc1Br,0,-10,1%,-3%,i,1%
O=C1C=C(Nc2ccccc2)c2ccccc2C1=O,?,-14,?,3.2µM*,28µM*,3.5µM*
CCn1c2ccccc2c2cc(NC(=O)COC(=O)C3CCC(=O)N3)ccc21 (configuration not stated),-14,-2,18µM*,5%,i,2%
Cc1ccc(S(=O)(=O)c2nc(S(=O)(=O)c3ccccc3)sc2N2CCN(CCO)CC2)cc1,-74*,-18,-2%,3%,i,-2%
NC(CCc1ccccc1)c1csc(NC(=O)Nc2cccc(Cl)c2)n1 (configuration not stated),11,9,20µM*,?,28µM*,16µM*
COC(=O)c1ccc(NC(=O)CN2C(=O)c3cccc4cccc2c34)cc1,·,-6,0%,-6%,i,-54%
COc1ccccc1OCC(=O)N(Cc1ccc(Cl)cc1)CC1CCCO1 (configuration not stated),·,-7,·,-10%,·,-11%
CCN(c1ccccc1)S(=O)(=O)c1ccc(C(=O)Nc2nnc(CSC)o2)cc1,-1,-1,·,-2%,?,-2%
Cc1cccc(CN2C(=O)c3ccccc3Sc3ccc(C(=O)NCCCN4CCOCC4)cc32)c1,-9,-5,-29%,11µM*!,?,11µM*!
Cc1ccc2nc(/C(C#N)=C\c3cc(C)n(-c4cccc([N+](=O)[O-])c4)c3C)[nH]c2c1,-53*,-62,-16%,-19%,i,-5%
COc1cc(CN2CCC3(CCC(CNC(=O)c4ccco4)O3)CC2)ccc1O (configuration not stated),·,·,·,·,i,·
CCCCCCCCNCCS(=O)(=O)NCc1ccc(OC)cc1,-63*,-24,?,?,?,-113%
COc1ccc(CCNC(=O)c2ccc(Br)cc2)cc1,2,-3,4%,2%,i,-3%
CCc1nc2cc(C(=O)N3CCCN(C=O)CC3)cc(NC(=O)c3ccccc3OC)c2n1C,·,·,·,·,i,·
Cc1cc(C)c(C)c(OCCCCN2CCCCC2)c1,-55*,-24,-17%,2%,i,0%
COc1ccccc1C(=O)Nc1ccc(S(=O)(=O)Nc2nc(C)cc(C)n2)cc1,·,7,1%,3%,i,4%
COc1cc(NS(C)(=O)=O)ccc1Nc1c2ccccc2nc2ccccc12,4,3,0.25µM*,?,?,-98%
CCCc1cc(=O)[nH]c(Nc2cc(OC)ccc2OC)n1,-52*,-23,-3%,-18%,i,-20%
COc1ccc2cc(C=O)ccc2c1,·,·,12%,·,i,·
O=C(CSc1nc2[nH]ncc2c(=O)[nH]1)NCc1ccccc1,-59*,-5,-12%,17%,i,21%
Cn1cccc1-c1cc(C(=O)N/N=C/c2ccccc2Cl)[nH]n1,-78*,-15,25%,-6%,i,-4%
SMILES,DRD3 antagonist,DRD3 agonist,ATXN2 expr inh,TGFb SMAD3 inh,S2 tox,HepG2 tox
O=C(N/N=C/c1ccccn1)c1cc(-c2ccc(Br)cc2)nc2ccccc12,-95*,-52,?,?,?,-9%
NC(=O)COC(=O)c1ccccc1OCC(=O)Nc1ccc(Br)cc1,·,·,·,-19%,·,1%
COc1ccc(OC)c(-c2cc(C(=O)NCc3ccco3)no2)c1,-54*,-27,5%,-1%,i,-14%
CCCN(C(=O)c1ccc2c(=O)n3c(nc2c1)CCCCC3)c1cccc(Cl)c1,·,3,·,·,·,-26%
Cn1nnnc1SCCCNCc1cccc(OCc2ccccc2F)c1,·,-23,12%,33%,i,-31%
CC(C)(CO)Nc1nc(Cl)nc(NC2CCCCC2)n1,-21,34*,·,-9%,i,2%
NC(=O)C1CCCc2c1[nH]c1ccc(Cl)cc21 (configuration not stated),·,·,-18%,·,·,·
CN(C)c1ccc(/C=C/c2ccnc3c([N+](=O)[O-])cccc23)cc1,·,·,·,-2%,·,-40%
COc1ccc(C2Nc3ccccc3C(=O)N2Cc2ccco2)cc1 (configuration not stated),·,·,·,-4%,·,10%
COc1ccccc1/C=C/c1nc2ccccc2o1,·,·,·,-8%,·,-21%
O=C(CCc1ccccc1O)N/N=C/c1ccc(Sc2cccc3cccnc23)o1,11,3,-26%,14µM*,?,-59%
CN(C)c1ccc(C=O)cc1Cl,·,·,·,-3%,·,2%
O=C(NCCCN1CCN(CCCNC(=O)c2ccc(F)cc2)CC1)c1ccc(F)cc1,?,1,12%,-6%,i,-6%
O=C(COC(=O)c1ccc(Cl)nc1)NCCNC(=O)COC(=O)c1ccc(Cl)nc1,-16,1,-3%,0%,i,-2%
O=C(O)CCc1ccc(-c2ccccc2)n1CC(=O)Nc1ccccc1C(F)(F)F,·,7,6%,-14%,i,-3%
Nc1ccc(O)cc1,·,-13,-7%,4.5µM*,?,14µM*

# Compound activity from PubChem BioAssay.
